PubChem BioAssay (NCATS)
Records with an inconclusive call do not appear. Active and inactive are the calls of the source. The call rests on the fitted dose curve; in most records, active means well fitted curve in the direction sought with a large enough effect; inconclusive means small, poorly fitted or top-dose-only effect, or another doubt; inactive means no such curve, though single readings can be large; an effect the other way counts as inactive or inconclusive.

Key:
[1] = biological target: Protein phosphatase 1D (Homo sapiens) (UniProt O15297); assay: RapidFire Mass Spectrometry qHTS Assay for Modulators of WT P53-Induced Phosphatase 1 (WIP1) (AID 1347424); settings: WIP1 dephosphorylation of phosphopeptide, RapidFire MS; series mostly up to 63 µM;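 further: amount of dephosphorylated VEPPL-S-QETFS peptide product formed by WIP1; plate controls were DMSO wells for no effect and GSK830371 inhibitor control at 10 µM for full effect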
Sequence of Protein phosphatase 1D (Homo sapiens) (O15297 whole entry, looked up): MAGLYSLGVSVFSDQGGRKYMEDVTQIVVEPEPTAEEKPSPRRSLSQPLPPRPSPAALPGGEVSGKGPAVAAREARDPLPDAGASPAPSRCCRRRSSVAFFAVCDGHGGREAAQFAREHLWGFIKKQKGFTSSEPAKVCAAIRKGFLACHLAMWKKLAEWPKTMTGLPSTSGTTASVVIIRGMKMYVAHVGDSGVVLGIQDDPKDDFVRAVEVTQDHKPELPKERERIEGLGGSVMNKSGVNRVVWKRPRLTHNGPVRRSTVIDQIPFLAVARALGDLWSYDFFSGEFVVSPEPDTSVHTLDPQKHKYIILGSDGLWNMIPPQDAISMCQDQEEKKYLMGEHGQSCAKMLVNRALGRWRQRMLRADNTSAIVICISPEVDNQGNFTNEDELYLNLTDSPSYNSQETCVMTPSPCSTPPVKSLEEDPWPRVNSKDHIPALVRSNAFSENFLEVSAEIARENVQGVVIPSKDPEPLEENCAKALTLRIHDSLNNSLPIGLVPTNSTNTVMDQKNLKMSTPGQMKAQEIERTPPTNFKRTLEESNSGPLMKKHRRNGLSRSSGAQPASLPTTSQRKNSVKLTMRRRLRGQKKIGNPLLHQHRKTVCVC
In short: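 RapidFire mass spectrometry measured dephosphorylated peptide after 5 min room-temperature reaction of 2 uM VEPPL-pS-QETFS with 10 nM WIP1 (50 mM Tris-HCl pH 7.5, 30 mM MgCl2, 0.1 mM EGTA, BSA), following 1 hr compound preincubation; 1 uM isotope-labelled product standard.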

[2] = biological target: Protein phosphatase 1D (Homo sapiens) (UniProt O15297); assay: Rhodamine-PBP qHTS Assay for Modulators of WT P53-Induced Phosphatase 1 (WIP1) (AID 1347425); settings: recombinant WIP1, Rhodamine-PBP phosphate fluorescence, real-time; series mostly up to 57.5 µM; further: % of control where 0% means no effect
In short: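 Steps: enzyme with Rh-PBP sensor and compounds, room-temperature incubation of 1 hr, baseline read, addition of VEPPL-pS-QETFS (10 uM final), kinetic fluorescence reads at 525/598 nm. Activity equals final minus baseline signal.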

[3] = Primary qHTS for inhibitors of La Crosse Virus (LACV) - induced cell death in SH-SY5Y cells (AID 1508616); settings: SH-SY5Y LACV cytopathicity rescue, ATP luminescence, 6 d; series mostly up to 4.29 µM;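 further: top concentration of the series differs between compounds; 0% = infected DMSO wells and 100% = uninfected DMSO wells; higher means more rescue of cells from virus-induced death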
In short: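 Rescue of virus-induced death was read as ATPLite luminescence after 6 days at 37C, scaled between DMSO wells with LACV and without virus. Cells were SH-SY5Y, 6000/well, infected at 0.01 MOI after compound addition.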

[4] = biological target: Calcium and integrin-binding protein 1 (Homo sapiens) (UniProt Q99828); assay: Primary qHTS for Identification of Calcium Integrin Binding Protein 1 (CIB1) Competitor (AID 1508620); settings: CIB1-GST / FITC-alphaIIb peptide fluorescence polarization; series mostly up to 114 µM;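 further: GST tagged CIB1 binding a fluorescein labelled alphaIIb integrin peptide tracer; top concentration of the series differs between compounds; on the % scale 0 is the no-effect control and ±100 the full control effect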
Sequence of Calcium and integrin-binding protein 1 (Homo sapiens) (Q99828 whole entry, looked up): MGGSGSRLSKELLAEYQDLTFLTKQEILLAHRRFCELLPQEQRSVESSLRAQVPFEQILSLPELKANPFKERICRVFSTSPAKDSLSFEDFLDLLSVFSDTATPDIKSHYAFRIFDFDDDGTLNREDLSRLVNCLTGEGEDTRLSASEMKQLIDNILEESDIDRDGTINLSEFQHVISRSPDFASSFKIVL
In short: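 CIB1-GST (1 uM final) and compound incubated 15 min at room temperature before adding FITC-alphaIIb peptide tracer (100 nM final). Competition for binding read by fluorescence polarization (ex 480, em 540) after another 15 min at room temperature.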

N[C@H](C(=O)O)[C@@H](O)c1ccc(O)c(O)c1
inactive: Potency [1] | outcome [2] | outcome [3] | Potency [4]

O=C(CN1CCN(Cc2ccc3c(c2)OCO3)CC1)N1c2ccccc2Sc2ccccc21
inactive: Potency [1] | outcome [2] | outcome [3] | Potency [4]

c1ccc(CC2=NCCN2)cc1
inactive: Potency [1] | outcome [2] | outcome [3] | Potency [4]

CC(=O)OC[C@H]1O[C@@H](n2ncc(=O)[nH]c2=O)[C@H](OC(C)=O)[C@@H]1OC(C)=O
inactive: Potency [1] | outcome [2] | outcome [3] | Potency [4]

COc1cc(N)c(Cl)cc1C(=O)NC1CCN(Cc2ccccc2)CC1
inactive: Potency [1] | outcome [2] | outcome [3] | Potency [4]

O=C(O)CCNC(=O)c1ccccc1
inactive: Potency [1] | outcome [2] | outcome [3] | Potency [4]

NS(=O)(=O)c1cc(C(=O)O)cc(N2CCCC2)c1Oc1ccccc1
inactive: Potency [1] | outcome [2] | outcome [3] | Potency [4]

COC(=O)C(c1ccccc1Cl)N1CCc2sccc2C1 (configuration not stated)
inactive: Potency [1] | outcome [2] | outcome [3] | Potency [4]

O=C(NCCc1c[nH]c2ccccc12)c1cccnc1
inactive: Potency [1] | outcome [2] | outcome [3] | Potency [4]

Cc1cc2c(OCC(CNC(C)(C)C)OC(=O)c3ccccc3)cccc2[nH]1 (configuration not stated)
inactive: Potency [1] | outcome [2] | outcome [3] | Potency [4]

CCCCNC(=O)NS(=O)(=O)c1ccc(N)cc1
inactive: Potency [1] | outcome [2] | outcome [3] | Potency [4]

O[C@@H](c1cc(C(F)(F)F)nc2c(C(F)(F)F)cccc12)[C@H]1CCCCN1
inactive: Potency [1] | outcome [2] | outcome [3] | Potency [4]

N=C(N)N1CCc2ccccc2C1
inactive: activity change, negative = inhibition [1] -1.79% [at 6.17 µM] | activity change, negative = inhibition [2] -1.93% [at 4.81 µM] | activity change [3] -3.22% [at 0.431 µM] | activity change, negative = inhibition [4] -1.23% [at 12.4 µM]

CNCCCCOc1ccccc1Cc1ccccc1
inactive: Potency [1] | outcome [2] | outcome [3] | Potency [4]

CCN[C@@H]1C[C@H](N)[C@@H](OC2OC(CN)=CCC2N)[C@H](O)[C@H]1O[C@H]1OC[C@](C)(O)[C@H](NC)[C@H]1O (some centres not stated)
inactive: activity change, negative = inhibition [1] -11.3% [at 0.505 µM] | activity change, negative = inhibition [2] -2.47% [at 0.575 µM] | activity change [3] -7.05% [at 0.0343 µM] | activity change, negative = inhibition [4] 1.28% [at 1.07 µM]

COc1ccc(C(=O)c2ccccc2)c(O)c1
inactive: Potency [1] | outcome [2] | outcome [3] | Potency [4]

CC(=O)NCCCCCC(=O)O
inactive: Potency [1] | outcome [2] | outcome [3] | Potency [4]

CCCCCCCCCCCCSCCOCCO
inactive: Potency [1] | outcome [2] | outcome [3] | Potency [4]

CCN1CCCC(OC(=O)C(c2ccccc2)c2ccccc2)C1 (configuration not stated)
inactive: Potency [1] | outcome [2] | outcome [3] | Potency [4]

Cc1nc(-c2ccc(Cl)cc2)oc1COC(C)(C)C(=O)O
inactive: Potency [1] | outcome [2] | outcome [3] | Potency [4]

CC(=O)O[C@]1(C(C)=O)CC[C@H]2[C@@H]3C=C(Cl)C4=CC(=O)CC[C@]4(C)[C@H]3CC[C@@]21C
inactive: Potency [1] | outcome [2] | outcome [3] | Potency [4]

O=C(Nc1ccc([N+](=O)[O-])cc1)Nc1ccc([N+](=O)[O-])cc1
inactive: Potency [1] | outcome [2] | outcome [3] | Potency [4]

O=C(O)c1ccc(S(=O)(=O)N(Cl)Cl)cc1
inactive: Potency [1] | outcome [2] | outcome [3] | Potency [4]

CCCCCCCCCCCCCCCCO
inactive: Potency [1] | outcome [2] | outcome [3] | Potency [4]

CCc1nn(CCCN2CCN(c3cccc(Cl)c3)CC2)c(=O)n1CCOc1ccccc1
inactive: Potency [1] | outcome [2] | outcome [3] | Potency [4]

COc1cc(C(=O)N2CCCCCCC2)cc(OC)c1OC
inactive: Potency [1] | outcome [2] | Potency [4]

CCN(CC)CCOc1ccc2c(c1)C(=O)c1cc(OCCN(CC)CC)ccc1-2
inactive: Potency [1] | outcome [2] | Potency [4]

CC(C)(C)CC(C)(C)c1ccc(O)c(-n2nc3ccccc3n2)c1
inactive: Potency [1] | outcome [2] | outcome [3] | Potency [4]

CC(C)NCC(O)c1ccc2ccccc2c1 (configuration not stated)
inactive: Potency [1] | outcome [2] | outcome [3] | Potency [4]

Cc1c(-c2ccccc2)oc2c(C(=O)OCCN3CCCCC3)cccc2c1=O
inactive: Potency [1] | outcome [2] | outcome [3] | Potency [4]

CCN(CC)CCOC(=O)C1(c2ccccc2)CCCC1
inactive: Potency [1] | outcome [2] | outcome [3] | Potency [4]

CCCCc1cc2ccccc2c(OCCN(C)C)n1
inactive: Potency [1] | outcome [2] | Potency [4]

COc1ccc(C(Cl)=C(c2ccc(OC)cc2)c2ccc(OC)cc2)cc1
inactive: Potency [1] | outcome [2] | Potency [4]

CCOc1cc(OCC)c(C(=O)CCC(=O)O)cc1OCC
inactive: Potency [1] | outcome [2] | outcome [3] | Potency [4]
